According to PubChem BioAssay AID1159580 (chemical genetic matrix, 2015):
“And” between values parts separate entries of the source, which are not always exact repeats. Equal values may be shown once. Screen size: about 5,500 compounds; about 2,000 (36%) were called active. Not shown: some 18% with an inconclusive outcome. Rule as the data show it: active = normalized growth mostly below about 0.91 (no sharp cut-off); inconclusive = no clear call, values can overlap the other calls; inactive = mostly above about 0.92. The list shows a part of the results.

Experiment: chemical genetic growth profiling, strain panel (AID 1159580);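 also: tested at 20 µM; growth read once vehicle control cultures reached saturation at 30 °C; 1 = growth at the plate median or of vehicle wells; lower values mean less growth of the strain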
Details: S. cerevisiae deletion strains, growth OD

Measured: normalized growth

CN(C)CCCO[C@H]1[C@@H](C(O)CO)OC2OC(C)(C)O[C@@H]21 (some centres not stated)
inactive: locus YAL013W, strain DEP1, stronger effect = lower value 0.928 | locus YAL021C, strain ccr4, stronger effect = lower value 1 | locus YAL026C, strain drs2, stronger effect = lower value 0.98 | locus YAL030W, strain snc1, stronger effect = lower value 0.98 | locus YBL061C, strain skt5, stronger effect = lower value 0.98 | locus YBR009C, strain hhf1, stronger effect = lower value 0.985 | locus YBR021W, strain FUR4, stronger effect = lower value 0.953 | locus YBR023C, strain chs3, stronger effect = lower value 0.98 | locus YBR171W, strain sec66, stronger effect = lower value 0.964 | locus YBR229C, strain ROT2, stronger effect = lower value 0.993 | locus YBR231C, strain swc5, stronger effect = lower value 0.992 | locus YBR279W, strain paf1, stronger effect = lower value 1.01 | locus YCL011C, strain gbp2, stronger effect = lower value 0.956 | locus YCL016C, strain dcc1, stronger effect = lower value 0.973 | locus YCL029C, strain bik1, stronger effect = lower value 0.984 | locus YCL061C, strain MRC1, stronger effect = lower value 0.987 | locus YCL069W, strain vba3, stronger effect = lower value 0.996 | locus YCR088W, strain abp1, stronger effect = lower value 0.994 | locus YDL005C, strain med2, stronger effect = lower value 0.995 | locus YDL035C, strain GPR1, stronger effect = lower value 0.946 | locus YDL040C, strain nat1, stronger effect = lower value 0.995 | locus YDL074C, strain BRE1, stronger effect = lower value 0.871 | locus YDL101C, strain DUN1, stronger effect = lower value 0.994 | locus YDL134C, strain PPH21, stronger effect = lower value 0.991 | locus YDL185W, strain tfp1, stronger effect = lower value 0.98 | locus YDL192W, strain arf1, stronger effect = lower value 0.966 | locus YDR001C, strain nth1, stronger effect = lower value 0.968 | locus YDR069C, strain doa4, stronger effect = lower value 0.989 | locus YDR101C, strain arx1, stronger effect = lower value 0.981 | locus YDR137W, strain rgp1, stronger effect = lower value 0.963 | locus YDR150W, strain NUM1, stronger effect = lower value 0.995 | locus YDR159W, strain sac3, stronger effect = lower value 0.982 | locus YDR162C, strain NBP2, stronger effect = lower value 1.08 | locus YDR195W, strain ref2 0.995 | locus YDR297W, strain sur2, stronger effect = lower value 0.992 | locus YDR318W, strain mcm21, stronger effect = lower value 0.933 | locus YDR334W, strain swr1, stronger effect = lower value 0.938 | locus YDR335W, strain msn5, stronger effect = lower value 0.981 | locus YDR388W, stronger effect = lower value 0.989 | locus YDR392W, strain spt3, stronger effect = lower value 0.921 | locus YDR502C, strain sam2, stronger effect = lower value 0.937 | locus YEL003W, strain gim4, stronger effect = lower value 0.98 | locus YEL037C, strain rad23, stronger effect = lower value 0.977 | locus YEL061C, strain CIN8 (second series), stronger effect = lower value 0.975 | locus YEL061C, strain CIN8, stronger effect = lower value 0.993 | locus YER015W, strain faa2, stronger effect = lower value 0.991 | locus YER016W, strain bim1, stronger effect = lower value 0.999 | locus YER110C, stronger effect = lower value 0.946 | locus YER111C, strain swi4, stronger effect = lower value 0.986 | locus YER155C, strain BEM2 (second series), stronger effect = lower value 0.98 | locus YER155C, strain BEM2, stronger effect = lower value 1 | locus YER167W, strain BCK2, stronger effect = lower value 0.915 | locus YFR010W, strain ubp6, stronger effect = lower value 0.971 | locus YGL078C, strain dbp3, stronger effect = lower value 1 | locus YGL167C, strain pmr1, stronger effect = lower value 0.984 | locus YGL173C, strain kem1, stronger effect = lower value 0.964 | locus YGL227W, strain vid30, stronger effect = lower value 0.987 | locus YGL240W, strain doc1, stronger effect = lower value 1 | locus YGL248W, strain PDE1, stronger effect = lower value 0.977 | locus YGL253W, strain hxk2, stronger effect = lower value 0.996 | locus YGR078C, strain PAC10, stronger effect = lower value 0.907 | locus YGR135W, strain pre9, stronger effect = lower value 0.929 | locus YGR252W, strain gcn5, stronger effect = lower value 0.849 | locus YHR013C, strain ard1, stronger effect = lower value 0.973 | locus YHR027C, strain rpn1, stronger effect = lower value 0.968 | locus YHR030C, strain SLT2, stronger effect = lower value 0.984 and 0.969 | locus YHR079C, strain IRE1 (second series), stronger effect = lower value 0.977 | locus YHR079C, strain IRE1, stronger effect = lower value 0.984 | locus YHR094C, strain hxt1, stronger effect = lower value 0.986 | locus YHR129C, strain ARP1, stronger effect = lower value 0.963 | locus YHR142W, strain chs7, stronger effect = lower value 0.946 | locus YHR200W, strain rpn10, stronger effect = lower value 0.948 | locus YIL066C, strain RNR3, stronger effect = lower value 0.951 | locus YIL073C, strain SPO22, stronger effect = lower value 0.932 | locus YIL125W, strain kgd1, stronger effect = lower value 0.993 | locus YIR030C, strain dcg1, stronger effect = lower value 0.986 | locus YJL092W, strain hpr5, stronger effect = lower value 0.987 | locus YJL095W, strain BCK1 (second series), stronger effect = lower value 0.993 | locus YJL095W, strain BCK1, stronger effect = lower value 0.883 and 0.978 | locus YJL115W, strain asf1, stronger effect = lower value 0.963 | locus YJL129C, strain trk1, stronger effect = lower value 1.01 | locus YJL134W, strain LCB3, stronger effect = lower value 0.993 | locus YJL154C, strain vps35, stronger effect = lower value 0.966 | locus YJL164C, strain tpk1, stronger effect = lower value 0.998 | locus YJL166W, strain qcr8, stronger effect = lower value 0.969 | locus YJL168C, strain set2, stronger effect = lower value 0.985 | locus YJL187C, strain SWE1 (second series), stronger effect = lower value 0.989 | locus YJL187C, strain SWE1, stronger effect = lower value 0.994 | locus YJR066W, strain TOR1, stronger effect = lower value 0.97
active: locus YGL086W, strain mad1, stronger effect = lower value 0.926 | locus YGR229C, strain SMI1, stronger effect = lower value 0.8 | locus YJR043C, strain POL32, stronger effect = lower value 0.85
